{
  "source": "PubChem BioAssay AID588397",
  "about": "(National Center for Advancing Translational Sciences (NCATS), 2011)",
  "note": "Hit rate of the full screen: of about 1,300 compounds, about 1,000 (77%) were called active. Roughly 7% stayed inconclusive and do not appear here. So high a share suggests a set chosen from earlier hits. The list shows a part of the results. A number with no mark means an inactive call. The call rests on the fitted dose curve; in most records, active means well fitted inhibition curve with a large enough effect; inconclusive means small, poorly fitted or top-dose-only effect; inactive means no such curve, though single readings can be large or run the other way. On the % scale 0 is the no-effect control and ±100 the full control effect; potency means the concentration at half of the fitted maximal effect.",
  "data": [
    {"assay": "qHTS of small molecules that selectively kill Giardia lamblia: Hit Validation;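 further: viability measured as ATP content by luminescence so killing lowers signal; nearly all actives have a fitted effect of over 65% in size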.", "conditions": "Giardia lamblia trophozoite viability, dose-response; series mostly up to 38.3 µM; activity change, negative = killing: at the top concentration", "source_text": "Giardia lamblia is a human pathogen afflicting impoverished nations, and the most common cause of outbreaks of diarrhea in the United States. Giardia has been classified by the CDC as a category B bioterrorism organism. The favored anti giardiasis drugs in the US are metronidazole or tinidazole, compounds that have undesirable side effects. Moreover, increasing resistance to drug regimes and recurrence are a concern. It is thus clear that alternative drug treatments are needed.\nIn a collaboration between the University of Maryland, College Park and the NIH Chemical Genomics Center, a bioluminescence Giardia viability assay based on the trophozoites' ATP content was developed. This assay is suitable for high throughput screening, and miniaturized the assay for compound screening in 1536-well plates. The goal of the project is to screen the Molecular Libraries Small Molecule Repository (MLSMR) for compounds that selectively kill Giardia trophozoites.\nNIH Chemical Genomics Center [NCGC]\nNIH Molecular Libraries Probe Centers Network [MLPCN]\nAssay Submitter (PI): Osnat Herzberg, University of Maryland, College Park, MD.\n1. Dispense 2 ul/well media\n2. Dispense 23 nl/well compounds\n3. Dispense 4 ul/well Giardia trophozoites at a concentration of 100 cells/well\n4. Incubate 48 hrs at 37 deg C anaerobically\n5. Dispense 4 ul/well ATPLite 1-Step Luminescence assay kit\n6. Incubate 15-30 min at room temperature\n7. Read luminescence signal on ViewLux plate reader", "units": {"activity change, negative = killing": "%"}, "values": [
      {"smiles": "O=C(N/N=C/c1ccc([N+](=O)[O-])o1)c1cn(-c2ccccc2)nc1-c1ccc(F)cc1", "Potency": "0.516 µM (active)"},
      {"smiles": "Brc1ccc(CNc2nc3ccccc3n2CCN2CCCCC2)cc1", "Potency": "0.516 µM (active)"},
      {"smiles": "COc1ccc(-c2nn(-c3ccccc3)cc2C(=O)N/N=C/c2ccc([N+](=O)[O-])o2)cc1", "Potency": "0.516 µM (active)"},
      {"smiles": "COc1ccc(NC(=O)OCCn2c([N+](=O)[O-])cnc2C)cc1", "Potency": "0.65 µM (active)"},
      {"smiles": "Cc1ncc([N+](=O)[O-])n1CCN1C(=O)c2ccccc2C1=O", "Potency": "0.65 µM (active)"},
      {"smiles": "Cn1ccsc1=NC(=O)c1ccc([N+](=O)[O-])o1", "Potency": "0.206 µM (active)"},
      {"smiles": "O=[N+]([O-])c1cncc([N+](=O)[O-])c1Nc1ccccc1Cl", "Potency": "5.16 µM (active)"},
      {"smiles": "COC(=O)c1ccc2cc(OC)cc([N+](=O)[O-])c2n1", "Potency": "5.79 µM (active)"},
      {"smiles": "O=C(COc1cccnc1[N+](=O)[O-])Nc1ccc(F)cc1", "Potency": "5.79 µM (active)"},
      {"smiles": "O=[N+]([O-])c1cncn1CCN1CCOCC1", "Potency": "0.326 µM (active)"},
      {"smiles": "CCOc1ccc(-n2c(C)c(C(C)=O)c3cc(O)ccc32)cc1", "activity change, negative = killing": 5.94},
      {"smiles": "CCn1c(CCNC(=O)c2ccc(F)cc2)nc2ccccc21", "activity change, negative = killing": 1.8},
      {"smiles": "Cn1nc(N)c2c(-c3ccc(Cl)cc3)c(C#N)c(N)nc21", "Potency": "2.9 µM (active)"},
      {"smiles": "COc1ccc(OCc2cc(C(=O)N(C)Cc3cc(C4CC4)n[nH]3)no2)c(Cl)c1", "activity change, negative = killing": -16.1},
      {"smiles": "CCC1=C(OC(=O)N(CC)CC)N2C(=O)OC(=NCC(=O)OC)[C@]2(C)[C@H]2C1=CC[C@H]1C(=O)N(CC)C(=O)[C@H]12", "activity change, negative = killing": -6.74},
      {"smiles": "CN(Cc1ccccc1)C(=O)c1ccc(NC(=O)Cc2cccc(NC(=O)C3CCN(C(=O)C4CC4)CC3)c2)cc1", "activity change, negative = killing": -32},
      {"smiles": "CCn1nc(-c2ccc(C)cc2)nc2c(=O)n(C)c(=O)nc1-2", "Potency": "0.206 µM (active)"},
      {"smiles": "CC(=O)OCCSc1c(-c2ccccc2)c2cc(Cl)ccc2[nH]c1=O", "activity change, negative = killing": -2.52},
      {"smiles": "O=C(Nc1cccc(Cl)c1N1CCOCC1)c1ccc([N+](=O)[O-])o1", "Potency": "1.3 µM (active)"},
      {"smiles": "CC(C)Oc1ccccc1C1Nc2ccccc2C(=O)N1c1ccc2c(c1)OCCO2", "note": "(stereo unspecified)", "Potency": "5.16 µM (active)"},
      {"smiles": "CCc1ccc(C(=O)Nc2nc3ccccc3[nH]2)cc1", "Potency": "0.46 µM (active)"},
      {"smiles": "CC(C)C(=O)NC(=S)Nc1ccc(S(=O)(=O)N2CCCC2)cc1", "activity change, negative = killing": -15.4},
      {"smiles": "Cc1cc([N+](=O)[O-])nn1Cc1ccc(F)cc1", "Potency": "2.9 µM (active)"},
      {"smiles": "O=C(N=Nc1c(O)[nH]c2ccccc12)c1cccs1", "Potency": "3.65 µM (active)"},
      {"smiles": "CCN1C[C@@H]2[C@@H]3C(=O)N(Cc4ccccc4)C(=O)[C@@H]3[C@](C)(C1=O)N2C(=O)c1ccccc1", "activity change, negative = killing": -13.9},
      {"smiles": "O=C(NCc1ccccn1)C1CCCN(S(=O)(=O)c2cc(Cl)ccc2Cl)C1", "note": "(stereo unspecified)", "Potency": "1.03 µM (active)"},
      {"smiles": "O=C(/C=C/c1ccc([N+](=O)[O-])s1)N1CCCC1", "Potency": "1.83 µM (active)"},
      {"smiles": "C=CCOC(=O)C1=C(C)NC(=O)NC1c1ccc(O)cc1", "note": "(stereo unspecified)", "activity change, negative = killing": -3.51},
      {"smiles": "COc1ccc(OC)c2c(C)c(C)[nH]c12", "activity change, negative = killing": 1.8},
      {"smiles": "O=C(/C=C/c1cccc([N+](=O)[O-])c1)c1ccco1", "Potency": "7.29 µM (active)"},
      {"smiles": "Fc1ccc(CN2CC[C@H]3C=CCc4cccc(c43)C2)cc1", "activity change, negative = killing": -8.09},
      {"smiles": "CC(=O)c1c(C)n([O-])c2ccc(C)cc2[n+]1=O", "Potency": "0.41 µM (active)"},
      {"smiles": "CCCc1ccc(-c2cc(C(=O)N/N=C/c3ccc([N+](=O)[O-])o3)c3ccccc3n2)cc1", "Potency": "1.63 µM (active)"},
      {"smiles": "Cc1cccc(NC(=O)c2ccc([N+](=O)[O-])o2)c1C", "Potency": "1.83 µM (active)"},
      {"smiles": "Cc1ncc([N+](=O)[O-])n1CCOC(=O)c1ccccc1", "Potency": "1.03 µM (active)"},
      {"smiles": "Cc1cc(C)cc(NC(=O)Cn2c(=O)oc3cc(S(=O)(=O)N4CCC(C)CC4)ccc32)c1", "activity change, negative = killing": -17.3},
      {"smiles": "COc1ccc(CN2C(=O)C(CC(C)C)Nc3ncnc(N4CCCCC4)c32)cc1", "note": "(stereo unspecified)", "activity change, negative = killing": 3.69},
      {"smiles": "Cc1c(Cl)cccc1NC(=O)CCCn1cnc([N+](=O)[O-])n1", "Potency": "4.1 µM (active)"},
      {"smiles": "c1ccc(CNc2ncnc3ccccc23)cc1", "activity change, negative = killing": 8.27},
      {"smiles": "COc1ccc(N2CCCC2)c(NC(=O)c2ccc([N+](=O)[O-])o2)c1", "Potency": "0.516 µM (active)"},
      {"smiles": "O=C1c2ccccc2C(=O)C1c1cc2ccccc2cn1", "Potency": "1.45 µM (active)"},
      {"smiles": "COc1cc(/C=C/c2onc(C)c2[N+](=O)[O-])cc(OC)c1OC", "Potency": "2.05 µM (active)"},
      {"smiles": "O=C(Nc1ccc2cn[nH]c2c1)c1ccc(S(=O)(=O)N2CCOCC2)cc1", "activity change, negative = killing": 11.3},
      {"smiles": "Cn1c(CNC(=O)c2ccccc2F)cc2ccccc21", "activity change, negative = killing": 11},
      {"smiles": "CC(Oc1cccnc1[N+](=O)[O-])C(=O)Nc1ccc(F)cc1", "note": "(stereo unspecified)", "Potency": "5.16 µM (active)"},
      {"smiles": "O=C(NCC1CCN(Cc2ccccc2F)CC1)Nc1ccccc1F", "activity change, negative = killing": -18},
      {"smiles": "Cc1ccc(C(=O)c2c3ccc([N+](=O)[O-])cc3[n+]([O-])n2CCCC(N)=O)cc1", "Potency": "3.65 µM (active)"},
      {"smiles": "O=C(Nc1ccc(OCC(=O)N2CCOCC2)cc1)c1ccccc1F", "Potency": "7.29 µM (active)"},
      {"smiles": "Cc1ncc([N+](=O)[O-])n1CCOC(=O)c1ccc(Br)cc1", "Potency": "1.16 µM (active)"},
      {"smiles": "COc1ccc2nc(C)cc(N/N=C/c3cccc(OC)c3O)c2c1", "Potency": "0.918 µM (active)"},
      {"smiles": "CN1C2=CC=CC=CC2=[N+](C)C12C([N+](=O)[O-])=CC(=[N+]([O-])[O-])C=C2[N+](=O)[O-]", "note": "(stereo unspecified)", "Potency": "0.206 µM (active)"},
      {"smiles": "CN(C(=O)c1cccc(NC(=O)Cc2ccc(NC(=O)C3CCN(C(=O)c4ccccc4)CC3)cc2)c1)C1CC1", "activity change, negative = killing": 4.59},
      {"smiles": "COc1ccc(/C=N/Nc2cc(C)nc3c(C)cccc23)cc1", "Potency": "0.818 µM (active)"},
      {"smiles": "Cc1ccccc1NC(=O)c1ccc([N+](=O)[O-])o1", "Potency": "1.83 µM (active)"},
      {"smiles": "CN(C(=O)OC(C)(C)C)c1ccc(-c2nc3ccccc3s2)cc1", "Potency": "1.83 µM (active)"},
      {"smiles": "COc1cc(N=c2c([N+](=O)[O-])nn(-c3ccc4c(c3)OCCO4)n2O)cc(OC)c1", "Potency": "5.16 µM (active)"}
    ]}
  ]
}
